High-throughput results: PubChem, several laboratories
Compounds with a hit are over-represented: about 1.8% of the library has one in this group of screens.
GSIS activator: primary screen for activators of insulin secretion dependent on glucose, INS-1E cells, GLuc reporter luminescence. 0.61% of 370,000 active. activation, % at 16.6 µM. INS-1E GLuc reporter insulin secretion, 2-3 h;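 active = lowest replicate activation of at least 40%, so every replicate reaches that level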;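 also: 0% = median of neutral control wells and 100% = median of IBMX positive control wells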
NRP1-CendR mod: modulators of CendR peptide binding to human neuropilin-1; FAM-RPARPAR peptide binding to NRP-1, fluorescence polarization; AID 602438; inhibition, % at 25 µM; 0.85% of 360,000 active; O14786;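 active = inhibition or corrected inhibition above about 18%, plus a signal ratio from 0.5 to 1.5, limit read from the data, passing the limit was not always enough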
Target sequence (O14786 whole entry, looked up): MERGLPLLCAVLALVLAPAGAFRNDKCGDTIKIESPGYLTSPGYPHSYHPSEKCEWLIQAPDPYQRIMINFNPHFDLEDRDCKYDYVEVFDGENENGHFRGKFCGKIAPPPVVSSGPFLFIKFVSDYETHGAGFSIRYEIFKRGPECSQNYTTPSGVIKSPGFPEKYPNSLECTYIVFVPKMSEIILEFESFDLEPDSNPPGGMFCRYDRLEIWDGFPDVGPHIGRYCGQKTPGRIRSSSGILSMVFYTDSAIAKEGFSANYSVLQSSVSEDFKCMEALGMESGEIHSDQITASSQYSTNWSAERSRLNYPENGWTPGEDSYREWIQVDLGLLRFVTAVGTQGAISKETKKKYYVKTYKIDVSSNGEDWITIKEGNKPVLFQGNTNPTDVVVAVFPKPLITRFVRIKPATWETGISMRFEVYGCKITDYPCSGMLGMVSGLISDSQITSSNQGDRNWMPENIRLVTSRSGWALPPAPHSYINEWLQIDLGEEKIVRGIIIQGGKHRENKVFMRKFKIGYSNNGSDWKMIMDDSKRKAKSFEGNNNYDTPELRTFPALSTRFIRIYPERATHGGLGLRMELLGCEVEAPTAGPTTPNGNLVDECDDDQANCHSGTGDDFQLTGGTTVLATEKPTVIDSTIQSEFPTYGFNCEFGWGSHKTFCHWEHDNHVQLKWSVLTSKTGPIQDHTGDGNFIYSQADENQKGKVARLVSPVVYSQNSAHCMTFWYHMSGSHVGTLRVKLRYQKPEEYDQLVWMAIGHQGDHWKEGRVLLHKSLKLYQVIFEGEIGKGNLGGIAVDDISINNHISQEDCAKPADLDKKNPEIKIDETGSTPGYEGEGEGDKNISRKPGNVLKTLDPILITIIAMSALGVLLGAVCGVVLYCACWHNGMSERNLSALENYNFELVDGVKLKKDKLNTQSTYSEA
ABCB6 inh MLPCN: human ABCB6 transporter inhibition; 0.19% of 360,000 active; fluorescence ratio to DMSO, % at 10 µM; Q9NP58; AID 602162; K562-ABCB6 porphyrin accumulation, flow cytometry, 1 h; hits give low values;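 active = fluorescence ratio to DMSO below 75%, the collection mean minus 3 SD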;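 also: signal is porphyrin accumulated inside mitochondria; 100% equals median channel fluorescence of DMSO control wells; lower ratio means ABCB6 inhibition with less porphyrin fluorescence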
ARNT-TACC3 inh: ARNT/TACC3 interaction disruption; inhibition, % at 9.99 µM; 0.66% of 390,000 active; Q9Y6A5; AlphaScreen His-ARNT PAS-B/GST-TACC3 binding, luminescence; TACC3 fragment carries E629A point mutation;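 active = mean inhibition of replicates at least 50% and at least half of replicates each reaching 50%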;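 also: 0% = complete ARNT plus TACC3 wells and 100% = ARNT alone without TACC3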
iPSC survival up: enhancers of human iPSC single-cell survival | AID 602274 | survival enhancement, % at 20 µM | hiPSC single-cell survival, ATPlite luminescence; 100% = ROCK inhibitor wells, 0% = DMSO | 0.044% of 360,000 active; in the data active = survival enhancement above about 18%;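 also: cells exposed to compounds for 16 hours before the ATP read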
Starred values were filed as active, the others as inactive; . = no result given; + = active, no number; ! = not active in a repeat.

SMILES | GSIS activator | NRP1-CendR mod | ABCB6 inh MLPCN | ARNT-TACC3 inh | iPSC survival up
Cc1ccc2c(c1)C(=O)C(=O)N2CC(=O)OC(C)C | . | 27* | 99 | -10 | 1
Nc1ccc(N)c(C(=O)O)c1 | . | 11 | 102 | 47* | -1
Cc1noc(C)c1S(=O)(=O)Nc1ccc2c(c1)C(=O)N([C@@H](C)CO)C[C@H](C)[C@@H](CN(C)Cc1ccncc1)O2 | 14 | . | . | -3 | .
CCOC(=O)C1=C(C)N(c2ccccc2)C(=O)/C1=C\c1cccs1 | 88* | -5 | 93 | 7 | 0
O=C(C1=C[C@H](c2ccc(C(F)(F)F)cc2)C[C@H](OCCCCO)O1)N1CCCCCCC1 | . | . | . | 5 | .
Nc1cc(=O)n(Cc2ccccc2)c(=O)n1-c1ccc(F)cc1 | 1 | -4 | 94 | 0 | 2
C[C@H]1CN([C@@H](C)CO)C(=O)c2cc(NC(=O)CCC(F)(F)F)ccc2O[C@@H]1CN(C)S(=O)(=O)c1ccc(Cl)cc1 | -7 | . | . | -11 | .
COc1cc(OC)c(OC)cc1/C=N/NC(=O)c1cc(-c2cccn2C)n[nH]1 | . | -7 | 95 | 20 | 0
Cc1nc2c(c(N3CCOCC3)n1)OCC(=O)N2 | 73* | 11 | 99 | -3 | -2
CO[C@H]1CN(C)C(=O)c2ccc(NC(=O)C3CC3)cc2OC[C@@H](C)N(C(=O)c2ccccc2F)C[C@@H]1C | 0 | . | . | -13 | .
CCN(CC)c1ccc(NC(=O)Cn2cc3c(n2)CCC(C)C3)c(C)c1 (centres undefined) | -27 | -7 | 99 | 49* | -2
C[C@H]1CN([C@@H](C)CO)C(=O)c2cc(NC(=O)Nc3ccc(F)cc3)ccc2O[C@@H]1CN(C)C(=O)Nc1ccccc1 | 19 | . | . | -5 | .
S=C(N/N=C/c1ccccc1)N1CCOCC1 | -7 | -14 | 97 | 46* | 2
O=C(Oc1ccc2c(c1)OCO2)c1cc2c(s1)CCC2 | 46* | 8 | 97 | 13 | 1
C[C@@H]1CN([C@H](C)CO)C(=O)c2cc(NC(=O)C3CC3)ccc2O[C@@H]1CN(C)S(=O)(=O)c1ccc(F)cc1 | 1 | . | . | 0 | .
O=C(Nc1ccc2c(c1)OCO2)N1C[C@@H]2N[C@H](C1)C2c1ccc(-c2ccccc2)cc1 (some centres undefined) | 0 | . | . | . | .
CC(C)NC(=O)N(C)C[C@@H]1Oc2ccc(NC(=O)Cn3cnnn3)cc2C(=O)N([C@@H](C)CO)C[C@H]1C | 19 | . | . | . | .
COc1ccccc1N1CCN(C(=O)c2cc(-c3ccccc3)on2)CC1 | 4 | 5 | 97 | -1 | 3
CO[C@H]1CN(C)C(=O)c2cc(NC(C)=O)ccc2OC[C@H](C)N(CCC(F)(F)F)C[C@@H]1C | 5 | . | . | -1 | .
CCOC(=O)C1=C(C)NC2=C(C(=O)CCC2)C1c1ccc(N(C)C)cc1 (centres undefined) | . | -20 | 105 | + | -2
CCn1c(CNC(=O)c2cccc(C)c2)nnc1SCC(=O)N1CCOCC1 | 44* | 9 | 107 | -1 | 0
Cc1ccsc1C(=O)OCC(=O)Nc1c(C)n(C)n(-c2ccccc2)c1=O | 2 | 5 | 99 | -21 | 5
COc1cc(-c2nnc(-c3cccs3)o2)cc(OC)c1OC | . | -1 | 97 | -6 | 0
C[C@@H]1CN([C@@H](C)CO)S(=O)(=O)c2ccc(C#CC3CC3)cc2O[C@H]1CN(C)C | 3 | . | . | 3 | .
N#CCCn1c2ccccc2c2nc3ccccc3nc21 | 41* | -3 | 95 | -5 | -3
SMILES | GSIS activator | NRP1-CendR mod | ABCB6 inh MLPCN | ARNT-TACC3 inh | iPSC survival up
CCOc1ccc(NC(=O)CN2CCN(CC(=O)Nc3ccc(Cl)c(C(F)(F)F)c3)CC2)cc1 | -29 | 21* | 95 | 5 | -4
CCCc1sc(N)nc1-c1ccc(C)cc1 | . | 17* | 82 | -24 | -1
Cc1c(C(=O)NCc2ccccc2C(F)(F)F)sc(=O)n1Cc1ccc2ccccc2c1 | -3 | -14 | 104 | . | 20*
Cc1cnc(C(=O)OC(C)C(=O)NCc2ccccc2)cn1 (centres undefined) | 59* | 0 | 100 | -2 | 1
O=C(Cc1ccccn1)N[C@H]1CC[C@H](CC(=O)N2CCCCC2)O[C@H]1CO | 2 | . | . | 2 | .
COc1ccc(CNC(=O)C2Cc3c(-c4cccc(F)c4)ccnc3O2)cc1OC (centres undefined) | 57* | -3 | 93 | . | -1
